# Test results as given in PubChem BioAssay AID1981 (Southern Research Specialized Biocontainment Screening …, 2009).
# Hit rate of the full screen: of about 2,200 compounds, about 480 (22%) were called active. How the calls were made is not given here. These entries were drawn from the full list. Where a call stands in place of a potency, no number is given. Potency and affinity values are given separately.
# Test: S. Typhimurium GFP fluorescence modified counterscreen for PhoP regulon inhibitor project dose response (AID 1981)
# Details: 4 h; series mostly up to 150 µM
row,Compound,outcome
1,CC(=O)Nc1nc2nc(-c3ccccc3)cc(-c3ccccc3)n2n1,inactive
2,CCOC(=O)C(/C=C(\C#N)C(=O)OCC)=C(/N)N1CCN(c2c(C)cccc2C)CC1,inactive
3,O=C(CCN1CCc2ccccc2C(c2ccccc2)C1)c1ccc2c(c1)OCCO2 (configuration not stated),inactive
4,CCCC(=O)c1c[nH]c(C(=O)NCCCN2CCOCC2)c1,inactive
5,O=C(c1ccc(CSc2nc3ccncc3[nH]2)cc1)N1CCN(c2cccc(Cl)c2)CC1,inactive
6,O=S(=O)(c1ccc(F)c2ccccc12)N1CCCCC1,inactive
7,COc1ccc(-c2[nH]ncc2/C=C(\C#N)C(=O)NC2CC2)cc1,inactive
8,COC(=O)C1=C(C)N(C)C(=O)/C1=C\c1ccco1,inactive
9,COC(=O)c1ccc(NC(=S)NCCc2cccc(C)c2)cc1,inactive
10,COc1ccc(S(=O)(=O)n2nc(OC(=O)c3ccccc3Br)cc2N)cc1,inactive
11,CN(C(=O)C1CCOC1)c1nnc(-c2ccccn2)s1 (configuration not stated),inactive
12,O=C1NC(c2ccc3c(c2)OCO3)Oc2ccccc21 (configuration not stated),inactive
13,CCn1nnc(-c2ccccc2NS(=O)(=O)c2ccc(S(=O)(=O)N3CCCCCC3)cc2)n1,inactive
14,Cc1cc(C(=O)N/N=C/c2ccc[nH]2)no1,inactive
15,CC(C)CCNC(=S)Nc1ccc([N+](=O)[O-])cc1,inactive
16,O=C(NC1CCN(C(=O)N2c3ccccc3Sc3ccccc32)CC1)c1ccco1,inactive
17,Cc1cc(CNC(=O)Nc2ccc3c(c2)OCO3)nn1C,inactive
18,O=C(COc1ccc2ccccc2c1)N1CCN(CC2CC3C=CC2C3)CC1 (configuration not stated),inactive
19,COCC(=O)N(Cc1ccco1)c1nnc(C2CCOC2)s1 (configuration not stated),inactive
20,CCCc1nn(C)c2c1C(c1cccnc1)C(C#N)=C(N)O2 (configuration not stated),inactive
21,CCOC(=O)C1(S(=O)(=O)c2ccccc2)CCN(Cc2ccc(Cl)cc2)CC1,inactive
22,O=C(CN1C(=O)c2ccccc2C1=O)N1CCN(c2ccccn2)CC1,inactive
23,Cc1ccc(/C=C/c2nnc(-c3ccc(C)cc3)o2)cc1,inactive
24,CC(=O)n1cc(/C=N/NC(=O)c2sc(C)nc2C)c2ccccc21,inactive

row,Compound,outcome
1,COc1ccc(OCCn2cc(/C=N/NC(=O)c3ccncc3)c3ccccc32)cc1,inactive
2,COc1ccc(C2CC(c3ccccc3)=NN2c2ccc(/C=N/NC(=O)c3ccncc3)cc2)cc1 (configuration not stated),inactive
3,COc1ccc2ccccc2c1/C=N/NC(=O)c1sc(N)c(C#N)c1C,inactive
4,COc1ccc2c(c1)CC1(CN2C)C(=O)NC(=O)N(c2ccc(F)cc2)C1=O (configuration not stated),inactive
5,O=C1Nc2ccc(F)cc2C12SCCS2,inactive
6,Cc1cc2ncn(CC(O)COc3cccc(C(=O)O)c3)c2cc1C (configuration not stated),inactive
7,COc1cc([N+](=O)[O-])cc(/C=N/NC(=O)c2cccnc2)c1O,inactive
8,COc1cc([N+](=O)[O-])ccc1NC(=O)CN(C)C,inactive
9,C#CC(C)(CC)NC(=O)c1cc(OC)c(OC)c(OC)c1 (configuration not stated),inactive
10,CC(C)(C)c1cc2cccnc2n1Cc1cccc(Cl)c1,inactive
11,COc1ccc(Cl)cc1C(=O)Nc1ccc(NC(=O)c2ccco2)cc1,inactive
12,O=C(O)CCc1nn2c3ccccc3n(CC(=O)c3ccccc3)c2nc1=O,inactive
13,Nc1ncncc1-c1ccc(Cl)cc1,inactive
14,Nc1c(-c2ccccc2)cnn1-c1cccc([N+](=O)[O-])c1,inactive
15,CCOC(=O)C1CCCN(C(=O)Cc2ccc(Cl)cc2)C1 (configuration not stated),inactive
16,CC1=CC(C)C2(CO)COC(c3ccccc3O)C1C2C (configuration not stated),inactive
17,CNc1nc(-c2ccccn2)nnc1-c1ccccc1,inactive
18,Nc1nc(Nc2ccc(Cl)cc2)n[nH]1,inactive
19,Cc1ccc2c(CN3CCC(C)CC3)cc(=O)oc2c1,inactive
20,Cc1[nH]c2ccccc2c1C1=NNC(=Nc2ccc(F)cc2)SC1,inactive
21,CCN1/C(=C/C(C)=C/c2sc3ccccc3[n+]2CC)Sc2ccccc21,inactive
22,COc1ccc(C(=O)COc2nc(C)cc(C)c2C#N)cc1,inactive
23,Cc1cc(-c2csc(NC(=O)c3ccc(S(=O)(=O)N(C)C)cc3)n2)c(C)n1-c1ccccc1,inactive
24,CC1(C)CC(=O)c2c(nc3ccccc3c2N)C1,inactive

row,Compound,outcome
1,Cc1nn(-c2ccc(Cl)cc2)c2[nH]c(=O)c(CNCc3ccc4c(c3)OCO4)cc12,inactive
2,CC(O)c1ccc(OCCN(C)c2ccccn2)cc1 (configuration not stated),inactive
3,Cc1cc(C)n(-c2ccc(C(=O)Nc3nc4ccccc4s3)cc2)n1,inactive
4,CC(=O)c1c(N2CCN(C(=O)C3CCCO3)CC2)nc(=S)n(-c2ccccc2)c1C (configuration not stated),inactive
5,O=S(=O)(Cc1ccccc1Cl)N1CCN(Cc2ccc3c(c2)OCO3)CC1,inactive
6,Cc1ccc(-n2c(C)cc(C3=NNC(=NC4CC4)SC3)c2C)cc1C,inactive
7,Cc1nc2ccccc2c(=O)n1/N=C/c1ccc(N(C)C)cc1,inactive
8,c1ccc(Cc2nnc(-c3ccccc3)o2)cc1,inactive
9,NCCCCCc1nnc(SCc2ccc(Cl)c(Cl)c2)o1,inactive
10,O=C(c1ccc(-c2ccccc2)cc1)c1ccccc1C(=O)N1CCOCC1,inactive
11,COc1ccc(N2CCN(C(=O)C3CCCO3)CC2)cc1 (configuration not stated),inactive
12,O=C(c1ccc(Cl)cc1Cl)C1(n2cncn2)Oc2ccccc2C1O (configuration not stated),inactive
13,Cc1cccc(-n2ncc3c(NCc4ccc5c(c4)OCO5)ncnc32)c1,inactive
14,Brc1ccc2cccnc2c1,inactive
15,O=C1C2C3c4ccccc4C(c4ccccc43)C2C(=O)N1c1cccc2cccnc12 (configuration not stated),inactive
16,Cc1ccc(C=Nc2ccccc2C(N)=O)cc1,inactive
17,CCOc1c(Br)cc(CNCc2cccs2)cc1OC,inactive
18,Clc1ccc(Cn2ncc3c(NCc4ccco4)ncnc32)c(Cl)c1,inactive
19,Cc1ccc(NC(=O)CCCSc2nc3ccccc3[nH]2)cc1,inactive
20,O=C(Nc1cccnc1)c1cc(F)cc(F)c1,inactive
21,Cc1cc(C)c2nc(NNC(=O)c3ccc(S(=O)(=O)N4CCCCC4)cc3)sc2c1,inactive
22,COC(=O)c1sccc1NC(=O)C1C2C=CC(O2)C1C(=O)O (configuration not stated),inactive
23,Nc1ccc(C(=O)OCc2nc3ccccc3[nH]2)cc1,inactive
24,CCN1CCN(C(=O)c2ccc(COc3ccc(Cl)cc3)o2)CC1,inactive

row,Compound,outcome
1,CCOc1ccc(CCNC(=O)c2cc3sc(Cl)cc3n2C)cc1OCC,inactive
2,CCOc1ccc(/C=N/O)cc1,inactive
3,O=C(O)Cc1sc(Nc2ccc(Cl)cc2)nc1-c1cccs1,inactive
4,S=C(c1ccc2c(c1)OCO2)N1CCCC1,inactive
5,Cc1ccc(-c2n[nH]c(=S)n2/N=C/c2cc3c(cc2[N+](=O)[O-])OCO3)cc1,inactive
6,O=c1[nH]c(SCc2nc3ccccc3c(=O)n2-c2ccccc2C(F)(F)F)nc2ccccc12,inactive
7,CCC(OC(=O)C(NC(=O)c1ccccc1)c1ccccc1)C(=O)Nc1cc(C)on1 (configuration not stated),inactive
8,S=c1[nH]nc(Cc2cccc3ccccc23)o1,inactive
9,Cc1ccc(S(=O)(=O)N2C(=O)CCC2C(=O)N2CCN(C)CC2)cc1 (configuration not stated),inactive
10,CN(C)c1nc(N)nc(Cn2ccnc2)n1,inactive
11,CC(NCc1ccc(Cl)c(Cl)c1)C(O)c1ccccc1 (configuration not stated),inactive
12,CCCc1cc(C(=O)Cc2ccc(C(=O)OCC)o2)c(O)cc1O,inactive
13,COc1ccc(C(=O)Nn2c(SCC(=O)N3CCC(C)CC3)nc3ccccc3c2=O)cc1,inactive
14,O=C(COc1ncnc2sccc12)N1CCN(S(=O)(=O)c2ccc(Cl)cc2)CC1,inactive
15,O=S(=O)(c1ccc2c(c1)OCCO2)N1CCN(c2cccc(Cl)c2)CC1,inactive
16,COc1ccc(N(C(=O)CCl)C(C(=O)NCCc2ccccc2)c2cccs2)cc1 (configuration not stated),inactive
17,S=C(Nc1ccc2snnc2c1)N1CCN(c2ccccn2)CC1,inactive
18,CCn1c2ccccc2c2nnc(SCC(=O)Nc3ccc4c(c3)OCO4)nc21,inactive
19,CCCn1c(SCC(=O)c2c(C)[nH]c(C)c2C(=O)OCC)nc2ccccc21,inactive
20,COc1cc(CNc2ccc(CNc3ncn[nH]3)cc2)ccc1OCc1ccccc1,inactive
21,Clc1ccc(CNc2ccc(CNc3ncn[nH]3)cc2)cc1,inactive
22,CC(C)(C)c1n[nH]c(=S)n(/N=C/c2cccs2)c1=O,inactive
23,Cc1cccc(Nc2nnc(SCC(=O)NC3CCCc4ccccc43)s2)c1 (configuration not stated),inactive
24,CCCCOc1ccc(S(=O)(=O)NNC(=O)C2Cc3c(ccc4ccccc34)O2)cc1 (configuration not stated),inactive

row,Compound,outcome
1,Clc1ccc(SCCCCn2ccnc2)cc1,inactive
2,Cc1c(NS(=O)(=O)c2ccccc2)c(=O)n(-c2ccccc2)n1C,inactive
3,CN1CCN(Cc2nc3ccccc3c(=O)[nH]2)CC1,inactive
4,CC(O)CNc1cc(N)c([N+](=O)[O-])cc1[N+](=O)[O-] (configuration not stated),inactive
5,O=P1(NC2CCCC2)COc2ccccc2OC1,inactive
6,c1ccc(Nc2nc3ccccc3[nH]2)nc1,inactive
7,c1ccc(Nc2ccnc(Nc3ccccc3)n2)cc1,inactive
8,O=C1CN(C(=O)COC(=O)CCC(=O)c2ccc3c(c2)OCCO3)c2ccccc2N1,inactive
9,CSC(=NS(=O)(=O)c1ccccc1)SC,inactive
10,O=C(c1ccccc1)C(CN1CCCC1)c1ccccc1 (configuration not stated),inactive
11,NC1=NC(=Nc2ccc(Cl)cc2)c2ccccc21,inactive
12,C(=Nc1ccc(Nc2ccccc2)cc1)c1ccc2ccccc2c1,inactive
13,CCOC(=O)N1CCN(c2nc(C)c3c(n2)CCCC3=O)CC1,inactive
14,Cc1cc(=O)oc2cc(OCC(O)CN3CCc4ccccc4C3)ccc12 (configuration not stated),inactive
15,CN1CCCC(OC(=O)c2ccc3c(c2)OCCO3)C1 (configuration not stated),inactive
16,COc1nc(N(c2ccccc2)c2ccccc2)nc(-n2ccnc2)n1,inactive
17,COc1ccc(-c2cc(C(=O)Nc3ccc(S(=O)(=O)Nc4ncccn4)cc3)c3ccccc3n2)cc1,inactive
18,COCCCNc1ccnc2c(Cl)cccc12,inactive
19,COC(=O)c1ccc(Sc2ccccc2NS(=O)(=O)c2ccc(C)cc2)nc1,inactive
20,CN(CC(=O)NCc1cccc(F)c1)C(=O)c1ccco1,inactive
21,O=C(c1ccco1)N1CCN(c2ncnc3c2[nH]c2ccccc23)CC1,inactive
